Screen size: about 5,500 compounds; about 2,000 (36%) were called active. Inconclusive results (about 18%) are left out. No stated cut-off is given here; in the data, active means normalized growth mostly below about 0.91 (no sharp cut-off); inconclusive means no clear call, values can overlap the other calls; inactive means mostly above about 0.92. The list shows a part of the results.
Test: chemical genetic growth profiling, strain panel (AID 1159580);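 further: tested at 20 µM; growth read once vehicle control cultures reached saturation at 30 °C; 1 = growth at the plate median or of vehicle wells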
Details: growth OD

Measured: normalized growth

C[C@@H]1O[C@@H](O[C@H]2C[C@@H](O)[C@]3(CO)C4C(CC[C@]3(O)C2)[C@@]2(O)CC[C@H](C3=CC(=O)OC3)[C@@]2(C)C[C@H]4O)[C@H](O)[C@H](O)[C@H]1O (some centres not stated)
inactive: S. cerevisiae deletion strains, locus YKL009W, strain mrt4, stronger effect = lower value 0.991 | S. cerevisiae deletion strains, locus YKL068W, stronger effect = lower value 0.998 | S. cerevisiae deletion strains, locus YKL085W, strain MDH1 (second series), stronger effect = lower value 0.993 | S. cerevisiae deletion strains, locus YKL085W, strain MDH1, stronger effect = lower value 0.993 | S. cerevisiae deletion strains, locus YKL160W, strain elf1, stronger effect = lower value 0.993 | S. cerevisiae deletion strains, locus YKR001C, strain vps1, stronger effect = lower value 1.01 | S. cerevisiae deletion strains, locus YKR026C, strain gcn3, stronger effect = lower value 1.02 | S. cerevisiae deletion strains, locus YKR091W, strain srl3, stronger effect = lower value 1.01 | S. cerevisiae deletion strains, locus YLL001W, strain dnm1, stronger effect = lower value 1.03 | S. cerevisiae deletion strains, locus YLL026W, stronger effect = lower value 1.03 | S. cerevisiae deletion strains, locus YLL041C, strain sdh2, stronger effect = lower value 1.01 | S. cerevisiae deletion strains, locus YLR027C, strain aat2, stronger effect = lower value 1.01 | S. cerevisiae deletion strains, locus YLR039C, strain RIC1, stronger effect = lower value 1.09 | S. cerevisiae deletion strains, locus YLR058C, strain SHM2, stronger effect = lower value 1.02 | S. cerevisiae deletion strains, locus YLR102C, strain apc9, stronger effect = lower value 0.997 | S. cerevisiae deletion strains, locus YLR113W, strain HOG1, stronger effect = lower value 1.01 | S. cerevisiae deletion strains, locus YLR221C, strain rsa3, stronger effect = lower value 1.02 | S. cerevisiae deletion strains, locus YLR258W, strain gsy2, stronger effect = lower value 1.02 | S. cerevisiae deletion strains, locus YLR262C, strain YPT6 (second series), stronger effect = lower value 1.02 | S. cerevisiae deletion strains, locus YLR262C, strain YPT6, stronger effect = lower value 1.09 | S. cerevisiae deletion strains, locus YLR268W, strain sec22, stronger effect = lower value 0.98 | S. cerevisiae deletion strains, locus YLR320W, strain mms22, stronger effect = lower value 1.03 | S. cerevisiae deletion strains, locus YLR330W, strain CHS5, stronger effect = lower value 1.01 | S. cerevisiae deletion strains, locus YLR342W, strain FKS1 (second series), stronger effect = lower value 1.04 | S. cerevisiae deletion strains, locus YLR342W, strain FKS1, stronger effect = lower value 1.02 | S. cerevisiae deletion strains, locus YLR357W, strain rsc2, stronger effect = lower value 1.01 | S. cerevisiae deletion strains, locus YLR370C, strain arc18, stronger effect = lower value 1.05 | S. cerevisiae deletion strains, locus YLR371W, strain rom2, stronger effect = lower value 0.989 | S. cerevisiae deletion strains, locus YLR384C, strain iki3, stronger effect = lower value 1.02 | S. cerevisiae deletion strains, locus YLR418C, strain cdc73, stronger effect = lower value 0.971 | S. cerevisiae deletion strains, locus YML016C, strain PPZ1, stronger effect = lower value 1.02 | S. cerevisiae deletion strains, locus YML032C, strain rad52, stronger effect = lower value 0.997 | S. cerevisiae deletion strains, locus YML120C, strain ndi1, stronger effect = lower value 1.04 | S. cerevisiae deletion strains, locus YML124C, strain tub3, stronger effect = lower value 0.987 | S. cerevisiae deletion strains, locus YMR058W, strain fet3, stronger effect = lower value 1.02 | S. cerevisiae deletion strains, locus YMR078C, strain ctf18, stronger effect = lower value 0.981 | S. cerevisiae deletion strains, locus YMR125W, strain sto1, stronger effect = lower value 1.02 | S. cerevisiae deletion strains, locus YMR129W, stronger effect = lower value 1.02 | S. cerevisiae deletion strains, locus YMR205C, strain PFK2, stronger effect = lower value 0.995 | S. cerevisiae deletion strains, locus YMR223W, strain ubp8, stronger effect = lower value 0.998 | S. cerevisiae deletion strains, locus YMR231W, strain pep5, stronger effect = lower value 1.02 | S. cerevisiae deletion strains, locus YMR263W, strain SAP30, stronger effect = lower value 1.01 | S. cerevisiae deletion strains, locus YMR307W, strain GAS1, stronger effect = lower value 1.17 | S. cerevisiae deletion strains, locus YNL067W, strain RPL9B, stronger effect = lower value 1.01 | S. cerevisiae deletion strains, locus YNL071W, strain lat1, stronger effect = lower value 1.03 | S. cerevisiae deletion strains, locus YNL183C, strain NPR1, stronger effect = lower value 0.963 | S. cerevisiae deletion strains, locus YNL209W, strain ssb2, stronger effect = lower value 1.02 | S. cerevisiae deletion strains, locus YNL233W, strain BNI4, stronger effect = lower value 1.03 | S. cerevisiae deletion strains, locus YNL248C, strain rpa49, stronger effect = lower value 0.985 | S. cerevisiae deletion strains, locus YNL250W, strain rad50, stronger effect = lower value 1.02 | S. cerevisiae deletion strains, locus YNL271C, strain bni1, stronger effect = lower value 0.985 | S. cerevisiae deletion strains, locus YNL298W, strain CLA4, stronger effect = lower value 0.996 | S. cerevisiae deletion strains, locus YNL307C, strain MCK1, stronger effect = lower value 0.999 | S. cerevisiae deletion strains, locus YNL322C, strain KRE1 (second series), stronger effect = lower value 1.01 | S. cerevisiae deletion strains, locus YNL322C, strain KRE1, stronger effect = lower value 1.02 | S. cerevisiae deletion strains, locus YNR049C, strain mso1, stronger effect = lower value 1.03 | S. cerevisiae deletion strains, locus YNR052C, strain pop2, stronger effect = lower value 0.981 | S. cerevisiae deletion strains, locus YOL006C, strain TOP1, stronger effect = lower value 1.03 | S. cerevisiae deletion strains, locus YOL012C, strain htz1 0.899 | S. cerevisiae deletion strains, locus YOL147C, strain pex11, stronger effect = lower value 0.997 | S. cerevisiae deletion strains, locus YOR001W, strain rrp6, stronger effect = lower value 1.05 | S. cerevisiae deletion strains, locus YOR061W, strain CKA2, stronger effect = lower value 1.02 | S. cerevisiae deletion strains, locus YOR069W, strain VPS5, stronger effect = lower value 1.02 | S. cerevisiae deletion strains, locus YOR070C, strain gyp1, stronger effect = lower value 1.03 | S. cerevisiae deletion strains, locus YOR080W, strain dia2, stronger effect = lower value 1.03 | S. cerevisiae deletion strains, locus YOR083W, strain WHI5, stronger effect = lower value 0.985 | S. cerevisiae deletion strains, locus YOR106W, strain vam3, stronger effect = lower value 1.01 | S. cerevisiae deletion strains, locus YOR136W, strain idh2, stronger effect = lower value 0.987 | S. cerevisiae deletion strains, locus YOR144C, strain elg1, stronger effect = lower value 0.983 | S. cerevisiae deletion strains, locus YOR184W, strain ser1, stronger effect = lower value 1.01 | S. cerevisiae deletion strains, locus YOR231W, strain MKK1, stronger effect = lower value 1.02 | S. cerevisiae deletion strains, locus YOR265W, strain rbl2, stronger effect = lower value 1.01 | S. cerevisiae deletion strains, locus YOR270C, strain vph1, stronger effect = lower value 1.05 | S. cerevisiae deletion strains, locus YOR290C, strain snf2, stronger effect = lower value 1.04 | S. cerevisiae deletion strains, locus YOR316C, strain cot1, stronger effect = lower value 0.989 | S. cerevisiae deletion strains, locus YPL051W, strain arl3, stronger effect = lower value 1.01 | S. cerevisiae deletion strains, locus YPL078C, strain atp4, stronger effect = lower value 1.02 | S. cerevisiae deletion strains, locus YPL106C, strain sse1, stronger effect = lower value 1.03 | S. cerevisiae deletion strains, locus YPL240C, strain hsp82, stronger effect = lower value 1.03 | S. cerevisiae deletion strains, locus YPL241C, strain CIN2, stronger effect = lower value 1.01 | S. cerevisiae deletion strains, locus YPL256C, strain CLN2, stronger effect = lower value 1.03 | S. cerevisiae deletion strains, locus YPR119W, strain clb2, stronger effect = lower value 0.986 | S. cerevisiae deletion strains, locus YPR141C, strain kar3, stronger effect = lower value 0.989 | S. cerevisiae deletion strains, locus YPR163C, strain tif3, stronger effect = lower value 0.988 | S. cerevisiae deletion strains, locus YPR167C, strain met16, stronger effect = lower value 0.99 | S. cerevisiae deletion strains, strain wtn01, stronger effect = lower value 0.976 | S. cerevisiae strains, strain wild type, stronger effect = lower value 1.02
